# Assay outcomes: PubChem BioAssay, several laboratories
# Fh CTSL1 inh = counter-screen for PFM18AAP inhibitors: inhibitors of F. hepatica cathepsin L1; recombinant F. hepatica cathepsin L1, Z-Leu-Arg-MCA fluorescence; inhibition, % at 5.96 µM; 300,000 tested, 0.49% active;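 active = inhibition above the mean of all tested compounds plus 3 SD, set per screening campaign, cut at about 17% in these data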
# CendR NRP1 mod = alters CendR peptide binding to human NRP-1 | O14786 | FAM-RPARPAR peptide binding to NRP-1, fluorescence polarization | inhibition, % at 25 µM | 360,000 tested, 0.85% active | AID 602438;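 active = inhibition or corrected inhibition above about 18%, plus a signal ratio from 0.5 to 1.5, limit read from the data, passing the limit was not always enough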
# PHOSPHO1 block = blocks human PHOSPHO1 phosphatase activity; Q8TCT1; recombinant PHOSPHO1, absorbance phosphatase assay; inhibition, % at 13.3 µM; 290,000 tested, 1.1% active; AID 1565; in the data active = inhibition above about 60%
# HNF4A DNA FP = change in binding of human HNF4 alpha to DNA. HNF4a-FITC DNA binding, fluorescence polarization, 1 h. activity change, % at 10 µM. 360,000 tested, 0.3% active. AID 1224865; in the data active = activity change above about 30%, passing the limit was not always enough
# TPT1 inhibitor = blocks Candida albicans tRNA 2'-phosphotransferase; inhibition, % at 5 µM; 300,000 tested, 0.81% active; AID 1962; recombinant caTPT1, FP RNA substrate dephosphorylation;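 active = inhibition above the mean of all tested compounds plus 3 SD, set per screening campaign, cut at about 24% in these data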
# Rpn11 block = blocks the human proteasome subunit Rpn11; 360,000 tested, 0.59% active; human 26S proteasome, Ub4-pepOG fluorescence polarization; 20S core pre-blocked with epoxomicin; inhibition, % at 20 µM; O00487;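 active = inhibition at 20 µM, scaled to each plate's controls, above about 33%, limit read from the data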
# Target sequence (O00487 whole entry, looked up): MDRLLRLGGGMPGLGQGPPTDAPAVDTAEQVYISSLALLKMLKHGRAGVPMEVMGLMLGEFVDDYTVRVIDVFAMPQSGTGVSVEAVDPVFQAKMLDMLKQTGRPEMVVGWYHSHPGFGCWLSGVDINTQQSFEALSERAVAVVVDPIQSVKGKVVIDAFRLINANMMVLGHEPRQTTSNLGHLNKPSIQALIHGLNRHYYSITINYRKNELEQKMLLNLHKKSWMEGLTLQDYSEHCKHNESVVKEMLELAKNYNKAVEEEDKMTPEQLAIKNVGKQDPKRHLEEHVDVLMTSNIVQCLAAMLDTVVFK
# Numbers stand for hits; n = inactive; x = not tested or not shown; ! = not confirmed by another sample. This is a sample that favours compounds with a hit; in the whole collection about 3.3% have one here.
SMILES,Fh CTSL1 inh,CendR NRP1 mod,PHOSPHO1 block,HNF4A DNA FP,TPT1 inhibitor,Rpn11 block
NC(=S)Nc1cccc2cc3ccccc3cc12,n,n,97,n,n,n
Cc1cc(Cn2nc(-c3ccccc3)cc2C(=O)NCc2cccc(Br)c2)on1,n,n,x,n,n,n
CCCN1C(=O)/C(=C/c2c(N3CCNC(=O)C3CC(=O)OCC)nc3c(C)cccn3c2=O)SC1=S (centres undefined),n,n,n,n,137,x
COc1ccc(NC(=O)c2cc([N+](=O)[O-])ccc2N2CCCCC2)cc1,n,n,n,31,n,n
COc1ccccc1C(=O)NC(CCSC)C(=O)NCC(c1ccco1)N(C)C (centres undefined),27.4,n,n,n,n,n
Cc1csc(CN(C)C(=O)C2CCC(=O)N(CCN(C)C)C2)n1 (centres undefined),19.1,n,n,n,n,n
Nc1nc(N)c(N=O)c(OCC2CCCCC2)n1,104.3,n,n,n,n,n
Cc1ccccc1OC(C)C(=O)N1CCC(Cc2ccccc2)CC1 (centres undefined),n,n,68,n,n,n
CCOC(=O)C1=C(CSc2nccn2C)NC(=O)NC1c1cc(C)ccc1C (centres undefined),n,26,n,n,n,n
Cc1ccc(NC(=O)c2cc(-c3ccco3)on2)cc1C,21,n,n,n,n,n
CCCc1cc(-c2n[nH]c(=S)n2C(C)c2ccccc2)cs1 (centres undefined),n,n,82.7,n,n,n
Cc1ccccc1C1=NC(c2ccc(F)cc2F)ON1 (centres undefined),n,21.8,n,n,n,n
S=c1[nH]nc(-c2ccc(Cl)cc2Cl)n1Cc1ccccc1,n,n,60.3,n,n,n
CCCc1cc(=O)oc2cc(C)cc(OCC(=O)NCc3cccnc3)c12,n,n,n,n,n,n
O=c1[nH]c(=O)n(Cc2ccccc2)c2nc(-c3ccc(Oc4ccc(F)cc4)c([N+](=O)[O-])c3)n(CCO)c12,n,26,n,n,n,n
S=c1[nH]ncn1/N=C/c1ccc(Br)cc1,n,n,96,n,n,n
CCN(CC)C(=O)CC(c1ccc(F)cc1)c1ccco1 (centres undefined),49,n,n,n,n,n
CC(OC(=O)CCSc1ccccc1)C(=O)Nc1ccc(S(N)(=O)=O)cc1 (centres undefined),n,n,x,n,n,n
CC(CC(=O)NCc1ccccc1)C1CCCO1 (centres undefined),n,n,n,n,n,n
CCC(C)C(NC(=O)[C@@H](NC(=O)c1ccccc1F)C(C)C)C(=O)OC (some centres undefined),n,n,n,n,n,n
Cc1cccc(NC(=S)NNC(=O)c2cccc([N+](=O)[O-])c2)c1,n,n,n,n,n,n
COc1ccc(-c2ccnc(SCC(=O)N3CCN(c4ccccc4)CC3)n2)cc1,n,n,n,n,n,n
Cc1ccc(N(C)C2=NC(=O)CS2)cc1Cl,n,n,n,n,n,n
CCOc1ccccc1OCc1nn2c(COc3ccccc3)nnc2s1,n,n,n,n,n,n
Cc1ccc(NC(=O)CCC(=O)N2CCN(S(=O)(=O)c3ccc(C)cc3)CC2)cc1,x,45,x,n,x,n
SMILES,Fh CTSL1 inh,CendR NRP1 mod,PHOSPHO1 block,HNF4A DNA FP,TPT1 inhibitor,Rpn11 block
CN(C)c1ccc(C=C2C(=O)OC(C)(C)OC2=O)cc1,n,n,n,n,n,n
CCCCn1c(NC(C)=O)c(C#N)c2nc3ccccc3nc21,n,n,n,n,n,n
Cc1cc(/C=N/NC(=O)c2cc3ccccc3o2)c(C)n1C,n,n,n,n,n,n
Cc1ccc(S(=O)(=O)NCC(=O)OC(C(=O)c2ccccc2)c2ccccc2)cc1 (centres undefined),n,n,n,n,n,n
Cc1ccc(S(=O)(=O)N2CCCCC2)cc1NC(=O)Cn1c(=O)cnc2ccccc21,n,n,60,n,n,n
O=C(Nc1nc2c(F)cccc2s1)C1CC1,n,n,n,n,n,n
Cc1oc(-c2cccc(F)c2)nc1CN1CCCCC1CCn1cccn1 (centres undefined),n,n,n,n,n,n
Cc1cc(C)cc(NC(=O)COC(=O)CNC(=O)C2CCCCC2)c1,x,n,x,n,x,n
COc1cc(-c2nn3c(COc4ccccc4)nnc3s2)cc(OC)c1OC,n,n,74,n,n,n
S=c1[nH]nc(Cc2ccc(Br)cc2)n1/N=C/c1ccc(Cl)cc1,n,n,n,n,n,n
